GALR2 antag: antagonists of human galanin receptor 2 (GALR2); GALR2-expressing cells, antagonist mode; inhibition, % at 4 µM; 140,000 tested, 0.39% active; O43603; in the data active means inhibition above about 27%;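 further: cells stimulated with galanin 1-16 at roughly its EC80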
Target sequence (O43603 whole entry, looked up): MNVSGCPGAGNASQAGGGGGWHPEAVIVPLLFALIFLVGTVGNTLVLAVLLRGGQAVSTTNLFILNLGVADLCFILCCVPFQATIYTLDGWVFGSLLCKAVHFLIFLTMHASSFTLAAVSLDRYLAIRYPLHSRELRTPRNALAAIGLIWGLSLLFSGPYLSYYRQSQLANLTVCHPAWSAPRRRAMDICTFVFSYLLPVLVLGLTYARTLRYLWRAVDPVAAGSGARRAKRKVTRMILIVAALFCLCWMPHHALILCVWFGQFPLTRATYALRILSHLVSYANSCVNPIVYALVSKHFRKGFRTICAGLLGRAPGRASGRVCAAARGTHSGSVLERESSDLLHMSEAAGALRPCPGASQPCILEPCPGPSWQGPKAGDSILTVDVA
GALR2 ag: agonists of human galanin receptor 2 (GALR2). 140,000 tested, 0.48% active. AID 803. GALR2-expressing cells, agonist activation read-out. activation, % (test concentration not listed). O43603; in the data active means activation above about 5%, passing the limit was not always enough
S1P2 ag: agonists of human S1P2 receptor; O95136; S1P2-expressing cell line, agonist reporter read-out; activation, % at 4.5 µM; 97,000 tested, 0.46% active; in the data active means activation above about 16%
S1P2 antag: S1P2 (human) receptor antagonism | cell-based S1P2 antagonist assay, inhibition at 5 uM | inhibition, % at 5 µM | 97,000 tested, 0.21% active | AID 736; in the data active means inhibition above about 45%;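 further: CRE beta-lactamase reporter cells expressing human S1P2 stimulated with S1P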
GALR2 ag confirm: confirmation of human galanin receptor 2 (GALR2) agonists. activation, % at 5.6 µM. 460 tested, 10% active. GALR2-expressing cells, agonist activation. shares compounds with GALR2 ag; in the data active means activation above about 8.4%
BLA act counter: counter-screen for GALR2 agonists: beta-lactamase reporter activators | shares compounds with GALR2 ag | CHO NFAT-bla reporter, beta-lactamase FRET activation | activation, % at 5.6 µM | 460 tested, 10% active | AID 865;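 active means activation above the screen-wide mean activation plus 3 SD, cut at about 8% in these data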
Of the large screens only hits and unclear results are named; the others gave an inactive call (follow-up assays come after a bar, where shown). The list is not random: actives were taken first. Their share in the collection is about 1.2%.

COc1ccc(NC(=O)c2ccccc2F)cc1Cl	GALR2 ag 15 | GALR2 ag confirm inactive | BLA act counter inactive
CC(C)c1ccc(/C=C/C(=O)NC(=S)Nc2ccc(CN3CCOCC3)cc2)cc1	none (no result: S1P2 ag, S1P2 antag)
Cc1c(-c2ccccc2)oc2c(C(=O)N3CCN(c4ccc([N+](=O)[O-])cc4)CC3)cccc2c1=O	none (no result: S1P2 ag, S1P2 antag)
O=[N+]([O-])c1cc(C(F)(F)F)ccc1NCCNC(=S)Nc1ccc(Cl)cc1	none
CCOC(=O)C1CN(S(=O)(=O)c2cccc(C(F)(F)F)c2)c2cc(CC(=O)OC)ccc2O1 (stereo not given)	none
O=C(CCC(=O)N1CCc2ccccc21)Nc1ccccc1	S1P2 ag 58
Cc1c(C(=O)OCC(=O)c2c(N)n(CC(C)C)c(=O)n(C)c2=O)oc2ccccc12	none
Nc1c(C(=O)c2ccc(Cl)cc2)sc2c1c(=O)[nH]c(=O)n2-c1ccccc1	GALR2 ag 22 (no result: S1P2 ag, S1P2 antag) | GALR2 ag confirm inactive | BLA act counter inactive
Cc1oc2c(C)c3oc(=O)c4c(c3cc2c1C)CCC4	none | GALR2 ag confirm inactive | BLA act counter inactive
Clc1ccc(-c2nnc3sc(-c4ccc(Br)o4)nn23)c(Cl)c1	none
CCn1c(C)cc(/C=C2\NC(=O)N(CC(=O)Nc3cccc(C)c3)C2=O)c1C	none
COc1cc(CNCCc2ccc(S(N)(=O)=O)cc2)ccc1OCc1ccc(Cl)cc1	none
FC(F)(F)c1cc(-c2ccccc2)nc(N2CCCCCC2)n1	none
Cc1nn(-c2ccccc2)c(N2CCCC2)c1/C=N/n1cnc2scc(-c3ccccc3)c2c1=O	none
c1coc(CN(Cc2ccco2)c2ncnc3c2oc2ccccc23)c1	none | GALR2 ag confirm inactive | BLA act counter inactive
Cc1ccc(-c2nn(CC(N)=O)c(=O)c3ccccc23)cc1S(=O)(=O)N(C)C	GALR2 ag 34 | GALR2 ag confirm inactive | BLA act counter inactive
CCOC(=O)Nc1ccc2c(c1)N(C(=O)CN1CCN(C)CC1)c1ccccc1S2	none
COc1cc2c(cc1OC)C1=C(C#N)CC/C(=N\S(=O)(=O)c3ccccc3)N1CC2	S1P2 ag 49
CCCCOc1ncnc2c1[nH]c1ccc(OCC)cc12	none
O=C(NC(=S)Nc1ccc(NC(=O)c2cccs2)cc1)c1cc2ccccc2o1	GALR2 ag 11 (no result: S1P2 ag, S1P2 antag) | GALR2 ag confirm inactive | BLA act counter inactive
O=C(Cc1ccccc1)NC(=S)Nc1cc(C(F)(F)F)ccc1Cl	GALR2 ag 8.4 | GALR2 ag confirm inactive | BLA act counter inactive
CC1(C)CC(=O)C/C(=N/NC(=O)CCCOc2ccc(Cl)cc2Cl)C1	none
COc1ccc2cc(-c3cc(C(=O)OCC(=O)NC4CCS(=O)(=O)C4)c4ccccc4n3)ccc2c1 (stereo not given)	GALR2 ag 11 (no result: S1P2 ag, S1P2 antag) | GALR2 ag confirm 14 | BLA act counter 25
O=C(Nc1ccccc1-c1nnn(CC(=O)N2CCCc3ccccc32)n1)c1ccc(Cl)cc1	GALR2 ag 28 | GALR2 ag confirm inactive | BLA act counter inactive
CC(=O)NCN1CCN(CNC(C)=O)CC1	none | GALR2 ag confirm inactive | BLA act counter inactive
Clc1ccc(-c2nnc(COc3ncnc4sccc34)o2)cc1	none (no result: S1P2 ag, S1P2 antag)
Cc1ccccc1Nc1nc(-c2sc(NC(=O)c3ccccc3)nc2C)cs1	GALR2 ag 19 | GALR2 ag confirm inactive | BLA act counter inactive
CC(NC1CCCC1)C(=O)Nc1ccccc1-c1ccccc1 (stereo not given)	GALR2 ag 12 | GALR2 ag confirm inactive | BLA act counter inactive
CC1=NN(C(=O)c2csc(C(C)C)c2)C(O)(C(F)(F)F)C1 (stereo not given)	none (no result: S1P2 ag, S1P2 antag)
COc1cc2c(cc1OC)C1=C(C#N)CCC(=O)N1CC2	S1P2 ag 62
COc1ccc(C(=O)N=C2CCC(C#N)=C3c4cc(OC)c(OC)cc4CCN23)cc1	none (no result: S1P2 ag, S1P2 antag)
O=C(CC1CCCCC1)Nc1ccccc1-c1ccccc1	none (no result: S1P2 ag, S1P2 antag)
N#CC1=C(N)Oc2n[nH]c(-c3ccccc3)c2C12C(=O)Nc1ccccc12 (stereo not given)	GALR2 ag 11 (no result: S1P2 ag, S1P2 antag) | GALR2 ag confirm inactive | BLA act counter inactive
COc1cc(-c2nnc3sc(C4CCCCC4)nn23)cc(OC)c1OC	S1P2 ag 20
O=C(Nc1ccc(S(=O)(=O)N2CCCC2)cc1)c1ccc(CN2CCc3ccccc3C2)cc1	none (no result: S1P2 ag, S1P2 antag)
CC1(C)CC(=O)C(C=Nc2ccc3cn[nH]c3c2)=C(O)C1	GALR2 antag 31
COC(=O)C1=CNC=C(C(=O)OC)C1c1ccccc1Cl	none | GALR2 ag confirm inactive | BLA act counter inactive
CCCNC(=O)c1c(N)n(-c2ccc3c(c2)OCO3)c2nc3ccccc3nc12	none
CCN(CC)c1nc(C#N)cc(-c2ccc(OC)cc2)n1	S1P2 ag 19
Cc1ccc(C)c(NC(=S)NC(NC(=O)Cc2cccc3ccccc23)C(Cl)(Cl)Cl)c1 (stereo not given)	S1P2 ag 26
Cc1cccc(NC(=O)/C(C#N)=C/c2cn(CC(=O)NCc3ccco3)c3ccccc23)c1C	GALR2 ag 29 (no result: S1P2 ag, S1P2 antag) | GALR2 ag confirm 11 | BLA act counter 8.2
O=C(NCCc1ccccc1)c1ccc(CS(=O)(=O)Cc2ccccc2F)o1	none | GALR2 ag confirm inactive | BLA act counter inactive
CCN(CC)c1ccc(-c2nn3c(-c4ccccc4OC)nnc3s2)cc1	GALR2 ag 6.8
COc1ccc(-c2nc(=S)c3c([nH]2)Oc2ccc(C)cc2C3)cc1O	none (no result: S1P2 ag, S1P2 antag)
CC(C)CCNC(=O)C1CCCN1C(=O)NC1CCCCC1 (stereo not given)	none
CCOc1ccc(Br)cc1C(=O)Nc1ccc(C(=O)NCC(C)C)cc1	GALR2 ag 14 (no result: S1P2 ag, S1P2 antag) | GALR2 ag confirm 13 | BLA act counter inactive
CC(C)N1C(=O)S/C(=C/c2ccc3c(c2)n(C)c(=O)n3C)C1=O	GALR2 ag 97 | GALR2 ag confirm inactive | BLA act counter inactive
Cc1cccc(NC(=O)C2CCCN(S(=O)(=O)c3cccc4nsnc34)C2)n1 (stereo not given)	GALR2 ag 11 | GALR2 ag confirm inactive | BLA act counter inactive
O=C(Nc1ccc2c(c1)OCO2)OCc1ccccc1	GALR2 ag 12 | GALR2 ag confirm inactive | BLA act counter inactive
CS(=O)(=O)N(CC(=O)N/N=C/c1ccc(OCC(=O)N2CCOCC2)cc1)c1ccccc1Cl	none (no result: S1P2 ag, S1P2 antag)
CCCCCCc1cc2cc(C(=O)NC)c(=N)oc2cc1O	none
NC(=O)CC[C@H](NC(=O)c1ccc(F)cc1)C(=O)OCC(=O)Nc1ccc(N2CCOCC2)cc1	none (no result: S1P2 ag, S1P2 antag)
CCc1cccc2sc(NC(=O)c3ccc(N4C(=O)CCC4=O)cc3)nc12	none (no result: S1P2 ag, S1P2 antag)
CCOC(=O)Cc1csc(NC(=O)CSc2ncnc3c2cnn3-c2ccc(OC)cc2)n1	GALR2 ag 12 | GALR2 ag confirm inactive | BLA act counter inactive
COc1c(F)c(F)c(C(=O)Nc2ccc(N3CCN(Cc4ccccc4)CC3)cc2)c(F)c1F	none
CCCn1nc(NC(=O)c2cccs2)c2cc3cc(OC)ccc3nc21	none | GALR2 ag confirm inactive | BLA act counter inactive
COc1cc([C@H]2c3[nH]c4ccccc4c3C[C@H]3C(=O)N4[C@@H](c5cc(OC)c(OC)c(OC)c5)c5[nH]c6ccccc6c5C[C@H]4C(=O)N23)cc(OC)c1OC	GALR2 ag 9.6 (no result: S1P2 ag, S1P2 antag) | GALR2 ag confirm inactive | BLA act counter inactive
NC(=O)Nc1ccc(C(=O)OCC(=O)Nc2ccc([N+](=O)[O-])cc2C(F)(F)F)cc1	none (no result: S1P2 ag, S1P2 antag)
O=C(O)c1cccc(NC(=S)NC(=O)C(c2ccccc2)c2ccccc2)c1	none | GALR2 ag confirm inactive | BLA act counter inactive
O=C(Nc1cccc(O)c1)C(Cc1ccccc1)N1C(=O)c2cccc3cccc(c23)C1=O (stereo not given)	GALR2 ag 10 (no result: S1P2 ag, S1P2 antag) | GALR2 ag confirm inactive | BLA act counter inactive
O=C(Nc1ccc(N2CCN(c3ccc(O)cc3)CC2)cc1)Oc1ccccc1	GALR2 ag 13 | GALR2 ag confirm inactive | BLA act counter inactive
